Assay results published in PubChem BioAssay (Tox21).
Several values for one entry are separate records, joined by “and”; a condition that tells them apart may be missing. Equal entries are not always repeated. Results filed as inconclusive are left out. A call without a number means that no potency is given here. Activity calls are given as the source filed them. Calls come from the whole dose curve; as a rule, active = well fitted curve in the direction sought with a large enough effect in the repeat runs; inconclusive = weak or mixed curves; inactive = no such curve, though single readings can be large; an effect the other way counts as inactive or inconclusive.

What follows are compounds tested against Voltage-gated inwardly rectifying potassium channel KCNH2 (Homo sapiens) (UniProt Q12809) (assay: Human Ether-a-go-go-Related Gene (hERG) channel small molecule antagonists: fluorescence cell-based qHTS assay (AID 1671200; note: potency is the fitted concentration of half-maximal effect)). Settings: hERG-U2OS cells, FluxOR thallium flux fluorescence; series mostly up to 76.8 µM.
Summary of the method: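 Read-out: thallium influx as a surrogate for potassium, tracked as fluorescence (480 nm ex/540 nm em) every second for 2 min after Stimulus Buffer addition in dye-loaded hERG-U2OS cells.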
Note: nearly all actives have a fitted effect of over 50% in size.

Voltage-gated inwardly rectifying potassium channel KCNH2 (Homo sapiens), sequence (Q12809 whole entry, looked up): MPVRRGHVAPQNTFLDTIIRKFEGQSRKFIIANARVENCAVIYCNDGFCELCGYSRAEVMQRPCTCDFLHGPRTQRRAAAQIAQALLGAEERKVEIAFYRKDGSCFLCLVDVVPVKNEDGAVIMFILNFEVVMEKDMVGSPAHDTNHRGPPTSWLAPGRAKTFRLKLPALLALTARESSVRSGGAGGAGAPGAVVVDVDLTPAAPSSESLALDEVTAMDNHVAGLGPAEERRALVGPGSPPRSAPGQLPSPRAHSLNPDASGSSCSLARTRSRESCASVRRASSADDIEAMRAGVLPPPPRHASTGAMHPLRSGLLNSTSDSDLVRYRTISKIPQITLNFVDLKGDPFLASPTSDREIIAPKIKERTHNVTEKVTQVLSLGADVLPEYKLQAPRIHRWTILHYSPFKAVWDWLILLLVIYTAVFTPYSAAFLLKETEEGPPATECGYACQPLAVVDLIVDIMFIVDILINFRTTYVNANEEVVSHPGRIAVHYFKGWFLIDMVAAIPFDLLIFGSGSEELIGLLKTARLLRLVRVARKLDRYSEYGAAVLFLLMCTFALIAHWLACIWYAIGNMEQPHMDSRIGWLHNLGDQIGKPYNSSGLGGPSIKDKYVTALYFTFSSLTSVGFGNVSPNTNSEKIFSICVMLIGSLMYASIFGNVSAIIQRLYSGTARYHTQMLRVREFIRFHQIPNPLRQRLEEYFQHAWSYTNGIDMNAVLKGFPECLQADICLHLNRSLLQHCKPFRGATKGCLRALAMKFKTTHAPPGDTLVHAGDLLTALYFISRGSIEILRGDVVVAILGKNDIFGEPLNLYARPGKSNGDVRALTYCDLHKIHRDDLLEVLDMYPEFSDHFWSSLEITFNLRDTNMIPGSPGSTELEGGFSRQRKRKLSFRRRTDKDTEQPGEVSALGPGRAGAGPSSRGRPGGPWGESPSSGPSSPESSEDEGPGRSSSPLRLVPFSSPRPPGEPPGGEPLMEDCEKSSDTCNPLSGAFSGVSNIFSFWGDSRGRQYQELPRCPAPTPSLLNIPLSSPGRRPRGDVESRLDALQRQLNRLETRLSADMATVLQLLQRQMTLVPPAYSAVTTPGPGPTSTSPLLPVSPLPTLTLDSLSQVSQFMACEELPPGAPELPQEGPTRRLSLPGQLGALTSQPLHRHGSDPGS

Structure (SMILES)	Potency
Nc1ccccc1N	inactive
Cn1cnc([N+](=O)[O-])c1Sc1ncnc2nc[nH]c12	inactive
Cc1ccc(C)c(O)c1C	inactive
c1ccc2cc(Nc3ccc(Nc4ccc5ccccc5c4)cc3)ccc2c1	inactive
CC(C)CC(C)(O)C#CC(C)(O)CC(C)C (stereo unspecified)	inactive
CC(C)=CCC/C(C)=C\CO	inactive
c1ccc2c(c1)c1cccc3ccc4cccc2c4c31	inactive
OC[C@H]1O[C@@H]2O[C@H]3[C@H](O)[C@@H](O)[C@@H](O[C@H]4[C@H](O)[C@@H](O)[C@@H](O[C@H]5[C@H](O)[C@@H](O)[C@@H](O[C@H]6[C@H](O)[C@@H](O)[C@@H](O[C@H]7[C@H](O)[C@@H](O)[C@@H](O[C@H]8[C@H](O)[C@@H](O)[C@@H](O[C@H]1[C@H](O)[C@H]2O)O[C@@H]8CO)O[C@@H]7CO)O[C@@H]6CO)O[C@@H]5CO)O[C@@H]4CO)O[C@@H]3CO	inactive
NNc1ccc(C(=O)O)cc1	inactive
O=P(O)(O)O	inactive
O=c1oc(=O)c2cc3c(=O)oc(=O)c3cc12	inactive
CCC(C)c1ccccc1O (stereo unspecified)	inactive
CCC(C)OC(=O)c1ccc(O)cc1 (stereo unspecified)	inactive
O=[N+]([O-])c1ccc2c(c1)Cc1ccccc1-2	inactive
O=C(c1ccc(OCCN2CCCCC2)cc1)c1c(-c2ccc(O)cc2)sc2cc(O)ccc12	21.9 µM (active) and 43.6 µM (active)
O=C1c2cccc(O)c2C(=O)c2c(O)cccc21	inactive
O=C(/C=C/C=C/c1ccc2c(c1)OCO2)N1CCCCC1	inactive

Structure (SMILES)	Potency
O=C=Nc1ccc(Cc2ccc(N=C=O)cc2)cc1	inactive
C#C[C@]1(O)CC[C@H]2[C@@H]3CCC4=Cc5oncc5C[C@]4(C)[C@H]3CC[C@@]21C	inactive
COc1cc([C@@H]2c3cc4c(cc3[C@H](O)[C@H]3COC(=O)[C@H]23)OCO4)cc(OC)c1OC	inactive
Brc1cc(Oc2cc(Br)c(Br)c(Br)c2Br)c(Br)c(Br)c1Br	inactive
CC(C)(C)NC(=O)[C@H]1CC[C@H]2[C@@H]3CC[C@H]4NC(=O)C=C[C@]4(C)[C@H]3CC[C@]12C	inactive
CCCC(=O)O	inactive
CCCCCCCCCCCO	inactive
CN(C)c1nc(N(C)C)nc(N(C)C)n1	inactive
Oc1ccc(O)cc1	inactive
c1ccc2sc(SSN3CCOCC3)nc2c1	inactive
COc1ccc(OC)c(C(O)CNC(=O)CN)c1 (stereo unspecified)	inactive
Nc1ncn([C@@H]2O[C@H](CO)[C@@H](O)[C@H]2O)c(=O)n1	inactive
COc1cccc2c1C(=O)c1c(O)c3c(c(O)c1C2=O)C[C@@](O)(C(=O)CO)C[C@@H]3O[C@H]1C[C@H](N)[C@H](O)[C@H](C)O1	inactive
CC(CCC(=O)O)(c1ccc(O)cc1)c1ccc(O)cc1	inactive
c1cc(-c2ccncc2)ccn1	inactive
COC(=O)C1=C(C)NC(C)=C(C(=O)OCCN(C)Cc2ccccc2)C1c1cccc([N+](=O)[O-])c1 (stereo unspecified)	10.9 µM (active) and 8.49 µM (active)
Cc1ccc(C(=O)c2cc(O)c(O)c([N+](=O)[O-])c2)cc1	inactive

Each compound was assayed against Cytochrome P450 3A4 (Homo sapiens) (UniProt P08684) (assay: Cytochrome P450 Family 3 Subfamily A Member 4 (CYP3A4) small molecule antagonists: luciferase reporter qHTS assay (AID 1671201)). Settings: P450-Glo CYP3A4 enzyme, luciferin luminescence, 1 h; series mostly up to 115 µM.
Summary of the method: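 Luminescent readout (RLU) proportional to CYP3A4 activity, from luciferin generated off a proluciferin substrate. Enzyme–substrate mix plus compound 10 min at room temp, NADPH regeneration 1 h, detection reagent 20 min.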

Cytochrome P450 3A4 (Homo sapiens), sequence (P08684 whole entry, looked up): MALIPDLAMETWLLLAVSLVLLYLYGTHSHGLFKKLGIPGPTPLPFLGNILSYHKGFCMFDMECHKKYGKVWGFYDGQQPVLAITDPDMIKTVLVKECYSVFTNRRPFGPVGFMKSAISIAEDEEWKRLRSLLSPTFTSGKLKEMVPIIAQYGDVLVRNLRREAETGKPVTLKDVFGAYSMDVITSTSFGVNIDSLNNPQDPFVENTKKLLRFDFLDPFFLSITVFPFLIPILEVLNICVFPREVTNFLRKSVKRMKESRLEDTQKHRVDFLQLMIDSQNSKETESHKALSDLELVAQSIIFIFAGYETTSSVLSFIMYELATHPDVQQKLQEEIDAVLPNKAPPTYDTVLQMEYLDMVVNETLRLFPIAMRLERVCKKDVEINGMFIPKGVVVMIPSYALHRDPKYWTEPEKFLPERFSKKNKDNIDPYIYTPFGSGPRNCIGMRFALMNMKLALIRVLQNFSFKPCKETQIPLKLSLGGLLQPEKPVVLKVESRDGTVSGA

Structure (SMILES)	Potency
Cn1cnc([N+](=O)[O-])c1Sc1ncnc2nc[nH]c12	inactive
Cc1ccc(C)c(O)c1C	inactive
c1ccc2cc(Nc3ccc(Nc4ccc5ccccc5c4)cc3)ccc2c1	inactive
c1ccc2c(c1)c1cccc3ccc4cccc2c4c31	inactive
Cc1cc2nc3c(=O)[nH]c(=O)nc-3n(C[C@H](O)[C@H](O)[C@H](O)CO)c2cc1C	inactive
OC[C@H]1O[C@@H]2O[C@H]3[C@H](O)[C@@H](O)[C@@H](O[C@H]4[C@H](O)[C@@H](O)[C@@H](O[C@H]5[C@H](O)[C@@H](O)[C@@H](O[C@H]6[C@H](O)[C@@H](O)[C@@H](O[C@H]7[C@H](O)[C@@H](O)[C@@H](O[C@H]8[C@H](O)[C@@H](O)[C@@H](O[C@H]1[C@H](O)[C@H]2O)O[C@@H]8CO)O[C@@H]7CO)O[C@@H]6CO)O[C@@H]5CO)O[C@@H]4CO)O[C@@H]3CO	inactive
NNc1ccc(C(=O)O)cc1	inactive
CCC(C)c1ccccc1O (stereo unspecified)	inactive
CCC(C)OC(=O)c1ccc(O)cc1 (stereo unspecified)	inactive
O=[N+]([O-])c1ccc2c(c1)Cc1ccccc1-2	inactive
O=C1c2cccc(O)c2C(=O)c2c(O)cccc21	inactive
Brc1cc(Oc2cc(Br)c(Br)c(Br)c2Br)c(Br)c(Br)c1Br	inactive
CC(C)(C)NC(=O)[C@H]1CC[C@H]2[C@@H]3CC[C@H]4NC(=O)C=C[C@]4(C)[C@H]3CC[C@]12C	inactive
CCCC(=O)O	inactive
CCCCCCCCCCCO	inactive
Oc1ccc(O)cc1	inactive
c1ccc2sc(SSN3CCOCC3)nc2c1	inactive
Cc1[nH]c(=O)c(C#N)cc1-c1ccncc1	inactive
c1ccc2c(c1)Oc1ccccc1S2	inactive
Nc1ncn([C@@H]2O[C@H](CO)[C@@H](O)[C@H]2O)c(=O)n1	inactive
CC(CCC(=O)O)(c1ccc(O)cc1)c1ccc(O)cc1	inactive
c1cc(-c2ccncc2)ccn1	inactive
